PubChem BioAssay (NCI)
About 83,000 compounds went through this panel and 20% of them were active in at least one assay; those are over-represented in the sample as a whole.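 Method: cells in 96-well plates; compound added at one concentration; 48 h incubation; percent growth measured; values under 10 scored active.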 Calls of active or inactive are those of the source.

What was measured:
Test in all cases: NCI-60 one-dose screen, 48 h (100 = growth as untreated, 0 = no growth, -100 = all killed)
Conditions in all cases: 10 µM unless noted
SR leukemia = tested on: SR leukemia
RPMI-8226 leukemia = tested on: RPMI-8226 leukemia
OVCAR-8 ovarian = tested on: OVCAR-8 ovarian
OVCAR-5 ovarian = tested on: OVCAR-5 ovarian
OVCAR-4 ovarian = tested on: OVCAR-4 ovarian
SK-OV-3 ovarian = tested on: SK-OV-3 ovarian
IGROV1 ovarian = tested on: IGROV1 ovarian
HS 578T breast = tested on: HS 578T breast
NCI/ADR-RES ovarian = tested on: NCI/ADR-RES ovarian
T-47D breast = tested on: T-47D breast
BT-549 breast = tested on: BT-549 breast
MDA-MB-435 melanoma = tested on: MDA-MB-435 melanoma
SW-620 colon = tested on: SW-620 colon
MCF7 breast = tested on: MCF7 breast
HCT-116 colon = tested on: HCT-116 colon
HCC-2998 colon = tested on: HCC-2998 colon
KM12 colon = tested on: KM12 colon
OVCAR-3 ovarian = tested on: OVCAR-3 ovarian

Measured: growth

Cn1cc(-c2csc(-c3cn(CCCN4CCCCC4)c4ccc(Br)cc34)n2)c2cccnc21
active: SR leukemia -48.9% | RPMI-8226 leukemia -35.3% | OVCAR-8 ovarian -16.4% | IGROV1 ovarian -20.1% | MDA-MB-435 melanoma -69.5% | SW-620 colon -74.3% | MCF7 breast -64.6% | HCT-116 colon -89.5% | KM12 colon 9.18%
inactive: OVCAR-5 ovarian 30.8% | OVCAR-4 ovarian 32.3% | SK-OV-3 ovarian 75.2% | HS 578T breast 60.8% | NCI/ADR-RES ovarian 19.9% | T-47D breast 21.8% | BT-549 breast 70.9% | HCC-2998 colon 85.5%

Oc1cc(/C=C/c2nc(N3CCOCC3)c3cc(Cl)c(Cl)cc3n2)cc(O)c1O
inactive: SR leukemia 87.8% | RPMI-8226 leukemia 103% | OVCAR-8 ovarian 107% | OVCAR-5 ovarian 102% | OVCAR-4 ovarian 110% | SK-OV-3 ovarian 105% | IGROV1 ovarian 108% | HS 578T breast 118% | NCI/ADR-RES ovarian 100% | T-47D breast 94.9% | BT-549 breast 95.5% | MDA-MB-435 melanoma 106% | SW-620 colon 107% | MCF7 breast 106% | HCT-116 colon 104% | HCC-2998 colon 104% | KM12 colon 111%

COC(=O)[C@]12CC[C@@H](C)[C@H](C)[C@@H]1C1=CC[C@@H]3[C@@]4(C)C[C@@H](OC(C)=O)[C@H](OC(C)=O)[C@@](C)(COC(C)=O)[C@@H]4[C@H](O)C[C@@]3(C)[C@]1(C)CC2
inactive: OVCAR-8 ovarian 16.9% | OVCAR-5 ovarian 34.6% | OVCAR-4 ovarian 19.3% | IGROV1 ovarian 36.7% | HS 578T breast 35.9% | NCI/ADR-RES ovarian 10.5% | MDA-MB-435 melanoma 17.4% | SW-620 colon 20.7%
active: SR leukemia 2.75% | RPMI-8226 leukemia 5.96% | SK-OV-3 ovarian 2.45% | T-47D breast -13.6% | BT-549 breast 0.787% | MCF7 breast 5.21% | HCC-2998 colon 5.84% | KM12 colon 8.42%

CC(C)(C)c1[nH]nc2c1C(c1cc3ccccc3[nH]c1=O)Nc1cc(C(=O)OCc3ccccc3)ccc1N2 (stereo unspecified)
inactive: SR leukemia 38.9% | RPMI-8226 leukemia 53.6% | OVCAR-8 ovarian 64.9% | OVCAR-5 ovarian 87.8% | OVCAR-4 ovarian 54.3% | SK-OV-3 ovarian 83% | IGROV1 ovarian 78.5% | HS 578T breast 66.6% | NCI/ADR-RES ovarian 86.8% | T-47D breast 36.7% | BT-549 breast 56.4% | MDA-MB-435 melanoma 39.9% | SW-620 colon 54.4% | MCF7 breast 38.1% | HCT-116 colon 38.4% | HCC-2998 colon 55.9% | KM12 colon 31%

Cn1c2ccccc2c2c3c(c4c5cccnc5[nH]c4c21)C(=O)N(O)C3=O
inactive: SR leukemia 11.4% | RPMI-8226 leukemia 39.6% | OVCAR-8 ovarian 45.5% | OVCAR-5 ovarian 104% | OVCAR-4 ovarian 71.3% | SK-OV-3 ovarian 37.5% | IGROV1 ovarian 45.1% | HS 578T breast 110% | NCI/ADR-RES ovarian 57.2% | T-47D breast 16.4% | BT-549 breast 44.6% | SW-620 colon 45.4% | MCF7 breast 12.9% | HCT-116 colon 36.3% | HCC-2998 colon 54.4% | KM12 colon 65.9%

C/C(=C(/c1ccccc1)c1ccc(N2C(=O)c3cccc4c(NCc5ccccc5)ccc(c34)C2=O)cc1)c1ccccc1
inactive: SR leukemia 83.6% | RPMI-8226 leukemia 102% | OVCAR-8 ovarian 95% | OVCAR-5 ovarian 102% | OVCAR-4 ovarian 101% | SK-OV-3 ovarian 111% | IGROV1 ovarian 94.8% | HS 578T breast 96% | NCI/ADR-RES ovarian 97.9% | T-47D breast 76% | BT-549 breast 100% | MDA-MB-435 melanoma 102% | SW-620 colon 95.2% | MCF7 breast 89.9% | HCT-116 colon 87.1% | HCC-2998 colon 109% | KM12 colon 91.5%

Cc1ccc(-c2ccc(Nc3ccccc3)nn2)cc1S(N)(=O)=O
active: MDA-MB-435 melanoma 8.3%
inactive: SR leukemia 23.6% | RPMI-8226 leukemia 86.1% | OVCAR-8 ovarian 94.1% | OVCAR-5 ovarian 101% | OVCAR-4 ovarian 94.7% | SK-OV-3 ovarian 100% | IGROV1 ovarian 97.3% | OVCAR-3 ovarian 94.6% | T-47D breast 84.2% | BT-549 breast 80.6% | SW-620 colon 51.7% | HCT-116 colon 79% | HCC-2998 colon 59.8% | KM12 colon 39.3%

C#Cc1cc2c(N)c(C(=O)c3cc(OC)c(OC)c(OC)c3)[nH]c2cc1OC
inactive: RPMI-8226 leukemia 26.7% | OVCAR-8 ovarian 47.8% | OVCAR-5 ovarian 37.5% | SK-OV-3 ovarian 28.8% | IGROV1 ovarian 32.6% | NCI/ADR-RES ovarian 21.9% | T-47D breast 25.7% | BT-549 breast 57.4% | SW-620 colon 18.4% | MCF7 breast 19.7% | HCT-116 colon 29.9% | HCC-2998 colon 64.3% | KM12 colon 31.5%
active: SR leukemia 7.33% | OVCAR-3 ovarian 0.789% | HS 578T breast 1.91% | MDA-MB-435 melanoma -15.8%

COc1cc2[nH]c(C(=O)c3cc(OC)c(OC)c(OC)c3)c(N)c2cc1C#CCO
active: SR leukemia 0.173% | OVCAR-3 ovarian -17.8% | MDA-MB-435 melanoma -27.1%
inactive: RPMI-8226 leukemia 26.8% | OVCAR-8 ovarian 31.7% | OVCAR-5 ovarian 15.9% | SK-OV-3 ovarian 18.3% | IGROV1 ovarian 22.9% | HS 578T breast 19.8% | NCI/ADR-RES ovarian 37.8% | T-47D breast 56% | BT-549 breast 54% | SW-620 colon 16.9% | MCF7 breast 10.1% | HCT-116 colon 10% | HCC-2998 colon 13.5%

CCOc1ccc(NC(=O)c2ccccc2-c2ccccc2C(=O)O)cc1
inactive: SR leukemia 89.7% | RPMI-8226 leukemia 101% | OVCAR-8 ovarian 111% | OVCAR-5 ovarian 98.6% | SK-OV-3 ovarian 109% | IGROV1 ovarian 110% | OVCAR-3 ovarian 110% | HS 578T breast 103% | NCI/ADR-RES ovarian 108% | T-47D breast 103% | BT-549 breast 108% | MDA-MB-435 melanoma 104% | SW-620 colon 107% | MCF7 breast 97.4% | HCT-116 colon 103% | HCC-2998 colon 103% | KM12 colon 110%

CC(C)=CCC/C(C)=C/CC/C(C)=C/CSC[C@H](NC(=O)CCCCCN1CCN(C)CC1)C(=O)NC1CCCCCC1
active: SR leukemia -20.1% | SW-620 colon -22.1% | MCF7 breast 7.39% | HCT-116 colon -61%
inactive: RPMI-8226 leukemia 51.8% | OVCAR-8 ovarian 80.7% | OVCAR-5 ovarian 68.7% | SK-OV-3 ovarian 96.4% | IGROV1 ovarian 69.8% | OVCAR-3 ovarian 76.6% | HS 578T breast 76.2% | NCI/ADR-RES ovarian 72.3% | T-47D breast 36.9% | BT-549 breast 90.5% | MDA-MB-435 melanoma 50.2% | HCC-2998 colon 19.3% | KM12 colon 66.1%

Cc1ccccc1-c1nc(C(Cl)Cl)nc2cc(-c3ccccc3)nn12
inactive: SR leukemia 50.2% | RPMI-8226 leukemia 61.6% | OVCAR-8 ovarian 86.9% | OVCAR-5 ovarian 96.4% | OVCAR-4 ovarian 77.5% | IGROV1 ovarian 59.9% | OVCAR-3 ovarian 28.3% | HS 578T breast 70% | NCI/ADR-RES ovarian 65.3% | T-47D breast 40.1% | BT-549 breast 92.9% | MDA-MB-435 melanoma 56.6% | SW-620 colon 53.5% | MCF7 breast 64% | HCT-116 colon 55% | HCC-2998 colon 69.2% | KM12 colon 36.5%

Cn1cc(-c2nc(-c3c[nH]c4ncccc34)cs2)c2cc(F)ccc21
inactive: SR leukemia 13.7% | RPMI-8226 leukemia 36.4% | OVCAR-8 ovarian 51.4% | OVCAR-5 ovarian 21.4% | SK-OV-3 ovarian 55.9% | IGROV1 ovarian 26.5% | OVCAR-3 ovarian 21% | HS 578T breast 66.8% | T-47D breast 24.3% | BT-549 breast 58% | SW-620 colon 31.8% | HCT-116 colon 20.3% | HCC-2998 colon 20.5%
active: NCI/ADR-RES ovarian 8.92% | MDA-MB-435 melanoma 0.641% | KM12 colon -12.7%

COc1ccc(/C=C/C(=O)c2ccc([N+](=O)[O-])cc2)cc1
inactive: SR leukemia 85.4% | RPMI-8226 leukemia 78.9% | OVCAR-8 ovarian 105% | OVCAR-5 ovarian 111% | SK-OV-3 ovarian 103% | IGROV1 ovarian 105% | OVCAR-3 ovarian 113% | HS 578T breast 106% | NCI/ADR-RES ovarian 106% | T-47D breast 98% | MDA-MB-435 melanoma 106% | SW-620 colon 111% | MCF7 breast 96% | HCT-116 colon 99.2% | HCC-2998 colon 105% | KM12 colon 98.6%

Cc1cc(Nc2ccc(F)cc2)nc(N2CCN(c3ccnc4cc(Cl)ccc34)CC2)n1
inactive: RPMI-8226 leukemia 12.5% | OVCAR-8 ovarian 31.9% | SK-OV-3 ovarian 46.8% | IGROV1 ovarian 31.6% | OVCAR-3 ovarian 24.1% | HS 578T breast 39.3% | NCI/ADR-RES ovarian 13.5% | T-47D breast 10.8% | BT-549 breast 47.5% | MDA-MB-435 melanoma 13.2% | SW-620 colon 23.1% | HCC-2998 colon 25.8% | KM12 colon 21.6%
active: SR leukemia 2.7% | OVCAR-5 ovarian 8.2% | MCF7 breast 9.35%

Cn1cc(-c2nc(-c3c[nH]c4ncccc34)cs2)c2ccccc21
inactive: SR leukemia 40% | RPMI-8226 leukemia 64% | OVCAR-8 ovarian 101% | OVCAR-5 ovarian 49.1% | SK-OV-3 ovarian 95.5% | IGROV1 ovarian 51% | OVCAR-3 ovarian 77.7% | HS 578T breast 103% | NCI/ADR-RES ovarian 74.4% | T-47D breast 29.1% | BT-549 breast 82.9% | MDA-MB-435 melanoma 36.5% | SW-620 colon 95.8% | MCF7 breast 10.5% | HCT-116 colon 76.9% | HCC-2998 colon 32.6% | KM12 colon 12.9%

Cn1cc(-c2csc(-c3c[nH]c4ccccc34)n2)c2cccnc21
inactive: SR leukemia 27.4% | RPMI-8226 leukemia 21.3% | OVCAR-8 ovarian 39.2% | OVCAR-5 ovarian 54% | SK-OV-3 ovarian 28.9% | IGROV1 ovarian 42% | HS 578T breast 60.5% | T-47D breast 27.2% | BT-549 breast 49.6% | SW-620 colon 29.6% | MCF7 breast 13.6% | HCT-116 colon 30.5% | HCC-2998 colon 33.2% | KM12 colon 32.5%
active: OVCAR-3 ovarian -14.9% | NCI/ADR-RES ovarian 0.975% | MDA-MB-435 melanoma -13.9%
